Laboratory results as given in PubChem BioAssay (NCI).
Compounds without any hit were thinned out: in the full panel of roughly 83,000, 20% have a hit.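 Treatment: one concentration, 48 hours, 96-well format. Scoring: percent growth, with anything below 10 considered active.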 A number with no mark means an inactive call. Calls of active or inactive are those of the source.

The molecules below were run on SF-295 CNS (assay: NCI-60 one-dose screen, 48 h (100 = growth as untreated, 0 = no growth, -100 = all killed)). Conditions: 10 µM unless noted.

| SMILES | growth |
| --- | --- |
| c1cc2c(c3c1CCNC3)OCO2 | 96.4% |
| Fc1ccc2c(c1)c(-c1nc(-c3c[nH]c4ncccc34)cs1)cn2CCCCN1CCCCC1 | -60.7% (active) |
| O=C(Nc1ccncc1F)c1cn(CC2CC2)c2ccccc12 | 100% |
| COP(=S)(N1CC1)N1CC1 | 104% |
| C/C=C(\C)C(=O)O[C@@H]1C(O)[C@H]2OC(COC(=O)CCC(=O)CCCCCC[C@H](CCCCC)O[C@@H]3OC(C)[C@H](OC(C)=O)C(O)[C@H]3O2)[C@H]1OC(=O)/C=C/c1ccccc1 (some centres undefined) | -33.6% (active) |
| CCc1ccccc1[C@@H]1C[C@]2(C)CCO[C@@H]2OO1 | 101% |
| CC(=O)O[C@H](C[C@H](C(C)C)N(C)C(=O)[C@@H](NC(=O)[C@H]1CCCCN1C)C(C)(C)C)c1nc(C(=O)N[C@@H](Cc2ccccc2)C[C@H](C)C(=O)O)cs1 | -0.638% (active) |
| COc1ccc(C(=O)c2cc(OC)c(OC)c(OC)c2)cc1OC(C)=O | 15.4% |
| COc1ccc(N(CC(=O)NCCC[Te]c2ccccc2)C(=O)CNC(=O)OC(C)(C)C)cc1 | -10.8% (active) |
| COC(=O)[C@@H](C)C[C@H](Cc1ccccc1)NC(=O)c1csc([C@@H](C[C@H](C(C)C)N(C)C(=O)[C@@H](NC(=O)[C@H]2CCCCN2C)C(C)C)OC(C)=O)n1 | -2.48% (active) |
| CC[C@H](C)[C@@H]1OC(=O)C(C)(C)[C@H](O)[C@H](Cc2ccccc2)OC(=O)[C@H](C(C)C)OC(=O)[C@@H](NC(=O)c2cccc(NC=O)c2O)[C@@H](C)OC1=O | 28% |
| NC(=O)CNc1ccc([As]=[As]c2ccc(NCC(N)=O)cc2)cc1 (centres undefined) | 94% |
| Fc1ccc2c(c1)c(-c1nc(-c3c[nH]c4ncccc34)cs1)cn2CCN1CCOCC1 | 62% |
| O=C([O][Hg][CH2]C1COCC([CH2][Hg][O]C(=O)c2ccccc2)O1)c1ccccc1 (centres undefined) | 96.8% |
| O=[N+]([O-])CC(c1ccccc1Cl)c1c(-c2ccccc2)[nH]c2ccccc12 (centres undefined) | 24.3% |
| CCn1c2ccccc2c2cc(C(=O)c3cccc4c3CCCN4)ccc21 | 103% |

| SMILES | growth |
| --- | --- |
| COc1ccc(/C(C)=C(\c2ccc(OCCN3CCOCC3)cc2)c2ccc(OC(=O)Cc3ccccc3)cc2)cc1 | 108% |
| Cc1cc(N(CCCl)CCCl)ccc1C=Nc1ccc(-c2csc(Cc3ccccc3)n2)cc1 | 13.4% |
| Cc1ccc2c(C(C[N+](=O)[O-])c3cccs3)c(-c3ccccc3)[nH]c2c1 (centres undefined) | 7.69% (active) |
| O=C(CC1(O)C(=O)N(Cc2ccccc2)c2ccc(Cl)cc21)c1ccc(C(=O)NCC2CCC3(CC2)OOC2(CCCCC2)OO3)cc1 (centres undefined) | -8.3% (active) |
| CCOC(=O)CCC(NC(=O)C(Cc1ccc(N(CCCl)CCCl)cc1)NC=O)C(=O)OCC (centres undefined) | 21.5% |
| COC(=O)[C@@H](C)C[C@H](Cc1ccccc1)NC(=O)c1csc([C@@H](C[C@H](C(C)C)N(C)C(=O)[C@@H](NC(=O)C23CC(NC(C)=O)(C2)C3)C2CC2)OC(C)=O)n1 | 82% |
| COC(=O)[C@]12CCC(C)(C)C[C@H]1[C@H]1C(=O)C[C@@H]3[C@@]4(C)C[C@@]5(CC(C)(C)[C@@H]4CC[C@@]3(C)[C@]1(C)CC2)OO[C@@](C)(C(F)(F)F)O5 | 95.7% |
| CNC(=O)Oc1ccc(N(C)C)cc1C(C)C | 118% |
| O=C(CC1(O)C(=O)N(Cc2ccccc2)c2ccc(F)cc21)c1ccc(C(=O)NCC2CCC3(CC2)OOC2(CCCCC2)OO3)cc1 (centres undefined) | -14.1% (active) |
| c1cnc2[nH]cc(-c3csc(-c4cn(CCCCN5CCCCC5)c5ccccc45)n3)c2c1 | 94.8% |
| COc1ccc(NC([Se])=NC23CC4CC(CC(C4)C2)C3)cc1 | -23.6% (active) |
| Clc1cccc(Cl)c1Cl | 95.1% |
| C[C@]12CCc3sc(-c4ccccc4O)nc3C1=CC[C@@H]1[C@@H]2CC[C@]2(C)C(=O)CC[C@@H]12 | 100% |
| O=C(CC1(O)C(=O)Nc2ccccc21)c1ccc(C(=O)NCC2CCC3(CC2)OOC2(CCCCC2)OO3)cc1 (centres undefined) | 76.2% |
| CCCOC(=O)N[C@H]1CCc2c(Br)c(OC)c(OC)c(OC)c2-c2ccc(SC)c(=O)cc21 | 5.54% (active) |
| Cc1cc(C)c(CBr)c(C)c1 | 101% |

Each molecule was assayed on SF-539 CNS in the same assay as above. Conditions: 10 µM unless noted.

| SMILES | growth |
| --- | --- |
| CCCC[C@H](NC(=O)[C@H]1CCCN1C)C(=O)N(C)[C@H](C[C@@H](OC(C)=O)c1nc(C(=O)N[C@@H](Cc2ccccc2)C[C@H](C)C(=O)OCC)cs1)C(C)C | 0.375% (active) |
| COc1ccc2c(c1)c(-c1nc(-c3c[nH]c4ncccc34)cs1)cn2CCCCN1CCCCC1 | -80.9% (active) |
